Source: PubChem BioAssay (National Center for Advancing Translational Sciences (NCATS))
An excerpt weighted towards active compounds, which were near 2.4% of everything screened.
Pol kappa inh-1 = inhibitors of human DNA polymerase kappa; Potency, µM (titrated, usually from 107 µM), for the others: at the top dose activity, negative = inhibition, most hits filed as inhibitors; Q9UBT6; actives 0.53% (n = 400,000); purified Pol kappa, fluorescent DNA synthesis assay, 10 min; note: % is set by controls: 0 for no effect and ±100 for the full control effect
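Enzyme at 10 nM met test compounds for 15 min at room temperature. Substrate addition (50 nM final) began the reaction, which was monitored by fluorescence at 0 and 10 min.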
Pol iota inh = inhibitors of human DNA polymerase iota. Q9UNA4. Pol iota fluorescent replication assay, 10 min. actives 1% (n = 390,000). Potency, µM (doses to about 115 µM), for inactives: at the highest dose activity, negative = inhibition, most hits filed as inhibitors
Target sequence (Q9UNA4 whole entry, looked up): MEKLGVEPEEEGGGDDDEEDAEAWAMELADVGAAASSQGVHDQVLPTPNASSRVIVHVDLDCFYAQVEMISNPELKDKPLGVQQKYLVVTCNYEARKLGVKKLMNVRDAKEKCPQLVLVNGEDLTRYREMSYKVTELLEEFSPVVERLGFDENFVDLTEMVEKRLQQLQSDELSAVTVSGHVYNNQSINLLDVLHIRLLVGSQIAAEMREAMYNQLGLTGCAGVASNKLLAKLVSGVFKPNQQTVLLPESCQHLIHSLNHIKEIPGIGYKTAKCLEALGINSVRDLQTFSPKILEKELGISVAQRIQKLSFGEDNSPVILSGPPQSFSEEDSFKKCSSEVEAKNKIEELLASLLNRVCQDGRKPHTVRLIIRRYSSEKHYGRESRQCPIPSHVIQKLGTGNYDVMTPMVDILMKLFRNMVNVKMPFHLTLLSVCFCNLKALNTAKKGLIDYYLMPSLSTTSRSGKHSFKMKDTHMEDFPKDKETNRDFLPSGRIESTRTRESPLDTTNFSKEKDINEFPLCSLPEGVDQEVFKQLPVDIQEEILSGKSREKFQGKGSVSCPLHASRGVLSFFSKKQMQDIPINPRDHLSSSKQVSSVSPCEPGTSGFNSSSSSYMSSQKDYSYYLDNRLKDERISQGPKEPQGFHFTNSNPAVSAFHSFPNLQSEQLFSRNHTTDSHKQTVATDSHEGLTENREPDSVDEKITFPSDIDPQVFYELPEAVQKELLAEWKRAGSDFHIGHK
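Pol iota at 10 nM preincubated 15 min with compounds at room temperature; reaction started with fluorescent substrate, 50 nM final. Fluorescence read kinetically at 0 and 10 min; buffer-only wells as negative control.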
Pol eta inh-1 = inhibitors of human DNA polymerase eta; Q9Y253; recombinant Pol eta, fluorescent DNA replication assay; Potency, µM (top dose mostly 114 µM), for inactives: top-dose activity change, negative = inhibition, most hits filed as inhibitors; actives 1.2% (n = 390,000); AID 588591; note: % is set by controls: 0 for no effect and ±100 for the full control effect
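Fluorescent replication assay: 50 nM final substrate added after a 15 min room-temperature compound preincubation with 10 nM enzyme. Signal taken at 0 min and again at 10 min.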
TDP1 block = TDP1 (human) enzyme inhibition. Q9NUW8. recombinant TDP1, AlphaScreen DNA substrate cleavage. Potency, µM (doses to about 130 µM), for inactives: at the highest dose activity change, negative = inhibition, usual class: inhibitors. actives 0.28% (n = 350,000); note: % is set by controls: 0 for no effect and ±100 for the full control effect; nearly all actives have a fitted effect of over 40% in size
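Steps: enzyme plus compound, 15 min RT; add biotin/phosphotyrosine-FITC oligonucleotide (15 nM final), react 5 min; add donor/acceptor beads (10 ug/ml final), 10 min; read AlphaScreen. Tdp1 at 1 nM final.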
Pol beta inh = inhibitors of human DNA polymerase beta; Potency, µM (series often up to 114 µM), for the others: at the highest dose activity change, negative = inhibition, usual class: inhibitors; P06746; actives 1.3% (n = 340,000); Pol beta primer extension/strand displacement, fluorescence kinetic; note: % is set by controls: 0 for no effect and ±100 for the full control effect
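Human Pol beta at 10 nM; strand-displacement substrate 50 nM final. Compound exposure 15 min at room temperature before start, reaction 10 min at room temperature.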
TbPGK inh = TbPGK inhibition, hit validation; TbPGK coupled GAPDH assay, Kinase-Glo luminescence; Potency, µM (series often up to 57.5 µM), for the others: top-dose activity change, negative = inhibition, hits mostly inhibitors; AID 686980; shares compounds with Pol kappa inh-1; actives 79% (n = 500); note: % is set by controls: 0 for no effect and ±100 for the full control effect; nearly all actives have a fitted effect of over 65% in size
POLI cherry-pick = Confirm cherry-picked inhibitors of human polymerase iota | shares compounds with Pol kappa inh-1 | AID 720496 | Potency, µM, hits mostly inhibitors | Pol iota primer extension, TAMRA/BHQ fluorescence | actives 77% (n = 1,500)
Pol kappa inh-2 = Pol kappa (human) inhibition, cherry-pick confirmation; AID 720501; Potency, µM, usual class: inhibitors; actives 76% (n = 920); shares compounds with Pol eta inh-1; purified Pol-kappa, fluorescent strand-displacement substrate
Pol eta inh-2 = confirmation of human DNA polymerase eta inhibitors; actives 64% (n = 2,600); shares compounds with Pol eta inh-1; Pol eta primer extension, TAMRA/BHQ fluorescence, 10 min; Potency, µM, hits mostly inhibitors
* hit, by the source's call; ? = inconclusive; . = no result given; ! = not active in a repeat; [ ] = another dose, or the depositor's remark. Calls come from the whole dose curve; as a rule, active = well fitted curve in the direction sought with a large enough effect; inconclusive = small, poorly fitted or top-dose-only effect, or another doubt; inactive = no such curve, though single readings can be large; an effect the other way counts as inactive or inconclusive. Potency is the fitted concentration of half-maximal effect.

SMILES	Pol kappa inh-1	Pol iota inh	Pol eta inh-1	TDP1 block	Pol beta inh	POLI cherry-pick	Pol eta inh-2	others
O=C(COC(=O)c1ccccc1O)Nc1ncc(Cl)cc1Cl	35.5µM*	39.8µM*	17.8µM*	.	6.1%	?	26.9*
COCCN1C(=O)c2oc3ccccc3c(=O)c2C1c1ccc(OC)c(OC)c1 (stereo not drawn)	79.4µM*	?	22.4µM*	5.3%	-1.5%	84.4*	?
CN1CC[C@H](c2c(O)cc(O)c3c(=O)cc(-c4ccccc4Cl)oc23)[C@@H](O)C1	-21.3%	?	.	2.9%	.	.	.
CCOc1cccc(NC(=O)/C(C#N)=C/c2cccnc2)c1	-6.5%	-15.6%	-6.5%	.	2.1%	.	.
CCc1ccccc1NC(=O)Nc1nnc(N(C)Cc2ccccc2)s1	-10.8%	-1.3%	-10.1%	5.7%	28.9%	.	.
CC1CCN(S(=O)(=O)c2cc(C(=O)Nc3ccc(Br)cc3F)n(C)c2)CC1	-7.0%[60.1 µM]	-11.0%	-7.7%	1.8%	2.7%	.	.
C=C(C)C(=O)Oc1ccc(N=Nc2ccc(C)cc2)ccc1=O	50.1µM*	?	3.55µM*	.	.	23.8*	19*	TbPGK inh=1.46µM*;Pol kappa inh-2=10.6*
COc1ccc(C(=O)OCC(=O)Nc2ncc([N+](=O)[O-])s2)cc1OC	22.4µM*	?	3.16µM*	.	.	18.9*	?	TbPGK inh=18.3µM*;Pol kappa inh-2=6.7*
CCOC(=O)c1c(C)[nH]c(C)c1S(=O)(=O)NCC(=O)Nc1cccc(Cl)c1	-2.7%	30.0%	-10.1%	2.6%	0.7%	.	.
COc1cccc(NS(=O)(=O)c2ccc3c(c2)C2C=CCC2C(c2ccc(C(=O)O)cc2)N3)c1 (stereo not drawn)	15.8µM*	20µM*	3.16µM*	5.3%	?	37.7*	26.9*
CN(C(=O)c1cc(C(=O)N(C)c2ccccc2)cc([N+](=O)[O-])c1)c1ccccc1	-20.7%	9.5%	-16.8%	.	12.4%	.	.
CN(C)c1ccc(/C=C/c2ccnc3c(Cl)cccc23)cc1	-32.5%	-10.5%	.	.	.	.	.
O=C(COC(=O)c1ccc([N+](=O)[O-])o1)NC1CCS(=O)(=O)C1 (stereo not drawn)	-15.9%	63.1µM*	44.7µM*	5.4%	0.1%	?	?
Cc1ccc(C)c(SCC(=O)OCC(=O)c2ccco2)c1	?	20µM*	35.5µM*	.	22.4µM*	?	?
O=c1cc(-c2ccc(O)c(O)c2)oc2c1ccc1ccccc12	35.5µM*	10µM*	3.16µM*	-4.0%	.	26.7*	4.78*	Pol kappa inh-2=21.2*
Cc1cc(=O)c2c(o1)C(=O)c1occc1C2=O	31.6µM*	6.31µM*	10µM*	.	.	47.4*	30.1*	Pol kappa inh-2=42.3*
O=C(c1ccco1)N(c1ccccn1)c1ccccn1	1.9%	-0.2%	-8.8%	4.7%	25.9%	.	.
CC1CCN(C(=O)Cn2c(-c3cccs3)cc3cc(Cl)ccc32)CC1	-12.0%	19.9%	?	5.0%	?	.	.
CN(Cc1ccco1)c1ncnc2ccc(-c3ccoc3)cc12	?	28.2µM*	-26.3%	0.8%	.	16.8*	37.9*	Pol kappa inh-2=16.8*
COC(=O)c1c(C)sc(-c2c(-c3ccc4c(c3)OCCO4)[nH]c3c2c(=O)n(C)c(=O)n3C)c1O	-16.7%	5.9%	.	1.6%	0.8%	.	.
CCOc1ccc(C=NNc2ccc(S(=O)(=O)Nc3ccccc3C(=O)O)cc2[N+](=O)[O-])cc1	-13.8%	?	-12.2%	-12.7%	.	.	.
Cc1nnc(NC(=O)c2sc3nc(-c4cccs4)cc(C(F)(F)F)c3c2N)s1	?	28.2µM*	6.31µM*	.	35.5µM*	42.3*	67.5*
CC(C)CCNC(=O)c1ccc2c(c1)NC(=O)C(CS(=O)(=O)Cc1ccc(F)cc1)N2 (stereo not drawn)	4.0%	25.8%	?	1.1%	3.1%	?	.
CSc1ccc(/C=N/Nc2cccc(C(=O)O)c2)cc1	7.94µM*	2.24µM*	1.12µM*	1.12µM*	2µM*	2.67*	2.13*
COc1cc2c(cc1O)CCN[C@@]21CS[C@H]2c3c(OC(C)=O)c(C)c4c(c3C(COC1=O)N1C2C2c3c(cc(C)c(OC)c3O)CC([C@@H]1O)N2C)OCO4 (stereo partly drawn)	-19.5%[19.4 µM]	.	.	.	.	.	.
SMILES	Pol kappa inh-1	Pol iota inh	Pol eta inh-1	TDP1 block	Pol beta inh	POLI cherry-pick	Pol eta inh-2	others
CC(C)Oc1ccc(CNC(=O)Cn2nc(N3CCN(c4ccccc4)CC3)ccc2=O)cc1	8.2%	14.5%	-9.6%	5.3%	17.6%	.	.
O=C(C[N+]12CN3CN(CN(C3)C1)C2)c1ccc(Cl)cc1	1.4%	-4.8%	.	.	.	.	.
CCCCN(C(=O)c1cc(-c2ccco2)nc2ccccc12)c1c(N)n(CCC)c(=O)[nH]c1=O	79.4µM*	25.1µM*	20µM*	28.2µM*	.	33.6*	47.8*	Pol kappa inh-2=37.7*
Cc1cc(=O)[nH]c(SCC(=O)Nc2nc3ccccc3s2)n1	-4.2%	-13.9%	1.4%	7.9%	10.2%	.	.
COc1ccc(C(CC(=O)N2CCCC2)c2c(OC)cc(OC)c3c(-c4ccccc4)cc(=O)oc23)cc1 (stereo not drawn)	79.4µM*	70.8µM*	?	7.94µM*	35.5µM*	33.6*	75.7*
Nc1ccc2c(c1Cl)C(=O)c1ccc(N)c(Cl)c1C2=O	?	?	8.91µM*	3.55µM*	2µM*	16.8*	42.6*
CC(C)OCCCN(Cc1ccco1)C(=O)c1cc2c(s1)-c1ccccc1OC2	-3.8%	-1.2%	-11.5%	-13.7%	1.8%	.	.
Cc1ccc2ncc(C)c(/C=C/c3ccc(N(C)C)cc3)c2c1	8.4%	7.9%	.	.	.	.	.
O=C1CN(S(=O)(=O)c2ccccc2)c2ccccc2N1	2.0%	27.9%	5.3%	5.6%	?	.	.
COC(=O)C1CCN(C(=O)c2cc(-c3ccco3)nc3ccccc23)CC1	22.4µM*	?	8.91µM*	.	.	8.44*	15.1*	TbPGK inh=13µM*;Pol kappa inh-2=9.47*
Cc1ccccc1NC(=O)c1cc(-c2ccco2)nc2ccccc12	89.1µM*	39.8µM*	44.7µM*	.	.	53.2*	47.8*
O=C(N/N=C/c1cn(Cc2cccc(F)c2)c2ccccc12)c1cc(O)cc(O)c1	7.08µM*	?	1.58µM*	0.631µM*	1.41µM*	8.44*	8.49*	TbPGK inh=2.06µM*
CN(C)C(=O)COC(=O)c1ccc(S(=O)(=O)NCc2ccco2)cc1	?	?	22.4µM*	.	25.1µM*	59.7*	37.9*
Nc1ccc(C(=O)Nc2ccc3cc(S(=O)(=O)O)ccc3c2)cc1	-17.7%	1.6%	-28.9%	.	.	.	.
